# BoNT-F LC inh: BoNT F light chain protease inhibition | inhibition, % at 10 µM | AID 588497 | hit rate 0.22% among 360,000 | Multiplex microsphere protease cleavage assay, flow cytometry; in the data active means inhibition above about 35%, passing the limit was not always enough; inconclusive means no clear call, values can overlap the other calls
# BoNT A protease: inhibitors of Botulinum neurotoxin A light chain protease; multiplex microsphere protease substrate cleavage, flow cytometry; inhibition, % at 10 µM; hit rate 0.17% among 360,000
# Bead autofluor: flagged as autofluorescent in microsphere protease counterscreen. compound autofluorescence counterscreen, microsphere flow cytometry; hits give high values. AID 624483. fluorescence intensity (test concentration not listed). hit rate 3.1% among 360,000; in the data active means fluorescence intensity above about 16000; inconclusive means no clear call, values can overlap the other calls
# CCHFV vOTU inh: blocks the CCHF virus ovarian tumor domain protease; CCHFV vOTU protease, Pep-AMC fluorescence; inhibition, % at 11.5 µM; hit rate 0.55% among 370,000; AID 651958; in the data active means inhibition above about 30%
# Anthrax LF prot: inhibitors of Bacillus anthracis lethal factor protease; P15917; multiplex microsphere protease cleavage assay, LF; inhibition, % at 10 µM; hit rate 0.12% among 360,000; AID 588501
# 3CLpro inhibitor: SARS-CoV 3CLpro protease inhibition; inhibition, % at 6 µM; AID 1706; hit rate 0.14% among 290,000; recombinant SARS-CoV 3CLpro, quenched FRET peptide cleavage; P0C6X7; in the data active means inhibition above about 12%
# A number is an active result; - = inactive; ? = inconclusive; . = not tested or not shown. Most compounds without a hit are left out; they make up all but 3.9% or so of the library. Unless noted, no stated cut-off is given here; in the data, active means inhibition above about 30%; inconclusive means no clear call, values can overlap the other calls; inactive means below that.
SMILES,BoNT-F LC inh,BoNT A protease,Bead autofluor,CCHFV vOTU inh,Anthrax LF prot,3CLpro inhibitor
C=CCn1c(SCC(=O)O)nnc1-c1ccccc1,-,-,22122,-,-,-
COc1ccc(Br)cc1C(=O)Nc1ccccc1-c1ccccc1,-,-,28074,-,-,-
Cc1c(Cl)cccc1NC(=O)C(=O)NNC(=O)c1ccccc1F,-,-,-,-,-,-
CC(C)CN1C(=O)NC(NC(=O)c2cccs2)(C(F)(F)F)C1=O (stereo not given),-,?,21985,-,-,-
CCOC(=O)C1CCCN(CC(=O)Nc2cc(C)cc(C)c2)C1 (stereo not given),-,-,-,-,-,-
Cc1ccccc1-c1cc(C(=O)Nc2sc(C(=O)OC(C)C)c(C)c2C#N)c2ccccc2n1,-,-,16235,-,-,-
O=C(c1ccco1)N(CCC(c1ccccc1)c1ccco1)Cc1ccc(F)cc1 (stereo not given),-,-,16623,.,-,-
CC(=O)NC(Cc1cccc(F)c1)C(=O)NC1CCN(C(=O)Nc2ccc(C)cc2)CC1 (stereo not given),-,-,-,-,-,-
O=C(NC(Cc1ccccc1)C(=O)O)c1ccc(S(=O)(=O)N2CCCCC2)cc1 (stereo not given),-,-,22876,-,-,-
COc1ccc(OC)c(NC(=O)CNC(=O)c2cccs2)c1,-,?,21327,-,-,-
CC1=CC(C)(C)Nc2ccc(OS(=O)(=O)c3ccc(C)cc3)cc21,-,-,17799,-,-,-
CCOC(=O)Nc1ccc2c(C)cc(=O)oc2c1,-,-,16452,-,-,-
CCOC(=O)C1=c2s/c(=C\c3ccncc3)c(=O)n2C(N)=C(C(=O)OC)C1c1ccncc1 (stereo not given),-,-,-,-,-,-
CCOc1ccc(C(=O)OCC(=O)NCCCc2ccccc2)cc1,-,-,-,-,-,-
CCOC(=O)CSc1cn2c(n1)CCC2,-,-,24514,-,-,-
CCc1ccc(CN2CCN(c3ncccn3)CC2)cc1,44.4,-,-,-,-,-
COc1ccc(C(=O)Nn2c(SCC(=O)NC3CCCCC3)nc3ccccc3c2=O)cc1,-,-,20612,-,-,-
CCOC(=O)Cc1csc(NC(=O)c2ccco2)n1,-,-,20219,-,-,-
C=CCNc1cc(C(F)(F)F)nc(-c2ccccn2)n1,-,-,19805,-,-,-
Cc1ccc(Cc2cnc(NC(=O)c3cccs3)s2)cc1,?,-,-,-,-,-
COC(=O)C1(C(C[N+](=O)[O-])c2ccc(C)cc2)C(=O)NCC1c1ccco1 (stereo not given),-,-,-,-,-,-
Cc1nn2c(N3CCN(C4CCCC4)CC3)cc(C(C)(C)C)nc2c1-c1ccccc1,-,?,23963,-,-,-
COc1cc(Br)c(S(=O)(=O)Nc2c(C)n(C)n(-c3ccccc3)c2=O)cc1OC,-,-,21059,-,-,-
O=c1[nH]c(=S)[nH]cc1Oc1ccc(Br)cc1Br,-,-,-,-,-,.
COC(=O)C1C(=O)C2=C(CC1C)NC(C)=C(C(=O)OCc1ccc(OC)cc1)C2c1ccc(C)o1 (stereo not given),-,-,-,-,-,-
SMILES,BoNT-F LC inh,BoNT A protease,Bead autofluor,CCHFV vOTU inh,Anthrax LF prot,3CLpro inhibitor
Cc1cccc(N(CC(=O)NC2CCCC2)C(=O)CS(=O)CC(=O)Nc2ccc3c(c2)OCO3)c1 (stereo not given),-,?,22772,-,-,-
CC(C)[C@@H]1Cc2[nH]c(=O)[nH]c(=O)c2[C@H](c2ccc(F)cc2)O1,-,-,-,-,-,.
Cn1c(CNC(=O)C2CCCCC2)cc2cc(Cl)ccc21,?,-,-,-,-,-
CCOC(=O)N1CCC(n2c(SCC(=O)NCCC3=CCCCC3)nc3ccccc3c2=O)CC1,-,-,19812,-,-,-
Cc1nn(C)cc1/C=N/n1nnnc1N,-,-,17300,-,-,-
CCOC(=O)C(Cc1ccccc1)c1ccnc2ncnn12 (stereo not given),-,-,-,-,-,-
CCc1nnc(NC(=O)CN2CCN(Cc3ccccc3C)CC2)s1,.,.,.,-,.,-
Cc1ccc(SCC(=O)NNC(=O)C2CCCCC2)cc1,-,?,20856,-,-,-
CC1C(=O)c2ccccc2CC1C(=O)O (stereo not given),-,-,-,-,-,.
COc1cccc(OC)c1C(=O)N1CCN(c2c(Cc3ccccc3)c(C)nc3ncnn23)CC1,-,-,26771,-,-,-
O=C(CSc1ncn(-c2ccccc2)n1)N1CCc2ccccc21,-,-,-,-,-,-
Cn1c(-c2ccccc2)cnc1NCc1ccc(F)cc1,?,-,-,-,-,-
CCc1nc2c(OCCOc3ccc(F)cc3)cccn2c1N(C=O)Cc1ccc(OC)cc1,-,-,-,-,-,.
O=C(O)CCCN1C(=O)/C(=C\c2ccco2)SC1=S,-,-,-,-,-,-
CCn1ncc(C(=O)Nc2cccc(Cl)c2)c1C,-,-,-,-,-,-
O=[N+]([O-])c1ccc(Cl)c(/C=N/N2CCN(Cc3ccc(Cl)cc3)CC2)c1,-,?,18114,-,-,-
Clc1ccc(CSc2ncn(-c3ccccc3)n2)cc1,-,-,21528,-,-,-
C=CCN=C1NC(c2cccc(Cl)c2)C(C(=O)OC)=C(C)N1C (stereo not given),.,.,.,-,.,.
CCOC(=O)/C(C#N)=C1/C=CN(c2ccccc2)C=N1,-,-,-,-,-,-
O=C(c1ccc(Br)o1)N(Cc1ccccc1)Cc1ccccc1,-,-,-,-,-,-
CCS(=O)(=O)N1CCN(C(=O)COc2ccc(-c3ccccc3)cc2)CC1,-,-,22952,-,-,-
N=c1n(-c2ccccc2)c(O)cc(=O)n1-c1ccccc1,-,-,22975,-,-,-
CC1CCCCC1NC(=O)c1ccc(N2CCCC2=O)cc1 (stereo not given),-,?,22649,-,-,-
Cc1ccc(C(=O)OCC(=O)Nc2ncc(C(F)(F)F)cc2Cl)cc1NC(=O)c1ccco1,-,-,20917,-,-,-
CCOC(=O)C1=NS(=O)(=O)NC(C)=C1,-,-,-,-,-,.
SMILES,BoNT-F LC inh,BoNT A protease,Bead autofluor,CCHFV vOTU inh,Anthrax LF prot,3CLpro inhibitor
COc1ccc(-n2c(C)nc3cc(C(=O)NCCN4CCOCC4)ccc32)cc1,-,?,23270,-,-,-
O=C(Cc1ccccc1)N1CCN(C(=O)c2cccs2)CC1,-,-,-,-,-,-
O=C(Nc1cccc(C(F)(F)F)c1)N1CCN(C(=O)Nc2cccc(C(F)(F)F)c2)CC1,-,-,22460,-,-,-
CCOC(=O)[C@@]12CCC3=C1N(CCC3)C(=O)[C@H](CC(=O)NCCCOC)C2,.,.,.,-,.,.
CC(C)=NNc1nc(-c2ccc(N3C(=O)CCC3=O)cc2)cs1,-,-,-,-,-,-
O=C(OCC(F)(F)C(F)F)c1ccccc1C(=O)Oc1ccc(F)cc1F,-,?,20051,-,-,-
O=S(=O)(Nc1nccs1)c1ccc(NS(=O)(=O)c2cccs2)cc1,-,-,19362,-,-,-
O=C(c1ccc2c(c1)OCCO2)C1CCN(S(=O)(=O)c2ccccc2F)CC1,-,?,23887,-,-,-
CC(C)NC(=O)c1cccc2c1-c1ccccc1C2=O,-,-,-,-,-,-
c1cncc(-c2noc(C34CC5CC(CC(C5)C3)C4)n2)c1,.,.,.,-,.,-
Cc1cccc2c(C(=O)N3CCN(c4ccccn4)CC3)cc(-c3cccc(Br)c3)nc12,-,-,-,-,-,-
Cc1ccccc1C(=O)NNC(=O)C(=O)Nc1cccc(Cl)c1C,-,-,20831,-,-,-
Cc1ccc(NC(=O)CN2CCCCCC2)c(Br)c1,-,-,24257,-,-,-

# Screening data from PubChem BioAssay.
